# Data as given in PubChem BioAssay AID488932 (Broad Institute, 2010).
# Entries with a potency or affinity are not part of this list. Active and inactive are the calls of the source.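 How the source made its calls: active means growth signal falls, with fitted half-maximal dose at most ten times the top valid dose; inconclusive means flat curve with a partial drop, or a poorly fitting curve; inactive means the rest, including compounds that raise signal.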
# Test: Candida albicans growth inhibition, agent alone, dose response, counter-screen for reversing antifungal drug resistance, CaCi-2 strain, no fluconazole, dry powder, set 4 (AID 488932)
# Settings: C. albicans CaCi-2 (fluconazole-resistant clinical isolate) growth, Alamar Blue, 48 h; series mostly up to 26 µM
row,SMILES,outcome
1,CC(C)CC(=O)N1CCN(c2ccnc3cc(Cl)ccc23)CC1,inactive
2,COc1cccc2c(N3CCN(C(=O)c4ccc(Cl)cc4)CC3)cc(C)nc12,inactive
3,Cc1cc(N2CCN(C(=O)c3ccc(Cl)cc3)CC2)c2ccc(F)cc2n1,inactive
4,O=C(Nc1ccc(Cl)cc1)N1CCN(c2ccnc3cc(Cl)ccc23)CC1,inactive
5,Cc1ccc(N2CCN(C(=O)c3ccc(Cl)cc3)CC2)nn1,inactive
6,O=C(c1ccc(Cl)cc1)N1CCN(c2ccnc3ccc(Cl)cc23)CC1,inactive
7,O=C(c1ccc(Cl)cc1)N1CCN(c2ccc(Cl)cc2)CC1,inactive
8,O=C(c1ccc(Cl)cc1)N1CCN(c2ccnc3cc(Cl)ccc23)CC1,inactive
9,O=C(c1ccc(Cl)cc1)N1CCN(c2cccc(C(F)(F)F)n2)CC1,inactive
10,Clc1ccc2c(N3CCNCC3)ccnc2c1,inactive
11,O=C(c1cccc(Cl)c1)N1CCN(c2ccnc3cc(Cl)ccc23)CC1,inactive
12,O=C(C1CC1)N1CCN(c2ccnc3cc(Cl)ccc23)CC1,inactive
13,O=C(c1ccc(Cl)cc1)N1CCN(c2ccncc2)CC1,inactive
14,O=C(c1ccc(Cl)cc1)N1CCN(c2nc3ccccc3o2)CC1,inactive
15,COc1cccnc1N1CCN(C(=O)c2ccc(Cl)cc2)CC1,inactive
16,O=C(c1ccc(Cl)c(Cl)c1)N1CCN(c2ccnc3cc(Cl)ccc23)CC1,inactive
17,O=C(c1ccc(Cl)cc1)C1CCN(c2ccnc3cc(Cl)ccc23)CC1,inactive
18,O=C(c1ccc(Cl)cc1)N1CCN(c2ccnc3ccccc23)CC1,inactive
19,O=S(=O)(c1ccc(Cl)cc1)N1CCN(c2ccnc3cc(Cl)ccc23)CC1,inactive
